Experimental data taken from PubChem BioAssay.
Where “and” joins values, the source holds several entries; their conditions need not be identical. Equal entries are not always repeated. Calls of active or inactive are those of the source.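 How the source made its calls, unless noted: active means normalized viability below 100% at a tested concentration; inactive means the rest.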

Experiments:
[1] = ovarian cancer cell viability with rucaparib, profiling panel, oncology-focused library, rucaparib conditional (AID 1508598); conditions: patient-derived ovarian cancer cells, CellTiter-Glo viability, 144 h, stronger effect = lower value
[2] = biological target: 6-phosphogluconate dehydrogenase, decarboxylating (Homo sapiens) (UniProt P52209); experiment: 6PGD enzyme inhibitors, primary screen, biochemical, human, recombinant enzyme, NADPH absorbance (AID 1159550;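 active means at least 20% inhibition of 6-phosphogluconate dehydrogenase activity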); conditions: recombinant 6PGD, NADPH absorbance 341 nm; at 10 µM; stronger effect = higher value
[3] = liver-stage malaria parasite growth inhibition, primary screen, cell-based, HepG2, luciferase luminescence, HepG2 viability (AID 624349; in the data active means parasite load remaining mostly below about 12%, no sharp cut-off; inactive means mostly above about 10%;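 further: 100% = mean of DMSO negative control wells on the same plate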); conditions: P. berghei liver stage in HepG2, luciferase luminescence, concentration not given here; parasite load remaining: stronger effect = lower value; viability: measured here: HepG2 viability without parasites
[4] = Cy5 fluorescence interference with SSB-bound oligo, artefact control for HCV NS3 helicase inhibitor project, biochemical, NIH Clinical Collection, E. coli SSB (AID 743268; call rule not given here)
[5] = test system: Hepatitis C virus NS3 helicase; experiment: HCV NS3 helicase inhibitors, primary screen, biochemical, fluorescence polarization, NIH Clinical Collection (AID 743270; call rule not given here); conditions: NS3 helicase binding to Cy5-dT15 DNA, stronger effect = higher value, concentration not given here
[6] = biological target: Single-stranded DNA-binding protein (Escherichia coli (strain K12)) (UniProt P0AGE0); experiment: E. coli SSB displacement from DNA, counter-screen for HCV NS3 helicase inhibitor project, biochemical, fluorescence polarization, NIH Clinical Collection (AID 743271; in the data active means inhibition above about 28%); conditions: stronger effect = higher value, concentration not given here
[7] = fluorescence interference in NS3h assay format, artefact control for HCV NS3 helicase inhibitor project, biochemical, NIH Clinical Collection (AID 743272; call rule not given here;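 further: HCV NS3 helicase with a Cy5 labelled single stranded DNA probe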); conditions: fluorescence interference counterscreen, stronger effect = lower value
[8] = modulation of C. elegans fzo-1 (AID 1259413; call rule not given here;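 further: fzo-1 mutant C. elegans worms in liquid wells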); conditions: C. elegans fzo-1 modulator screen, mean read-out; stronger effect = higher value
[9] = differential killing of epithelial or mesenchymal cells, primary screen, imaging, PC-3E GFP, TEM4-18 mCherry, co-culture (AID 1345086;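 active means compounds killing one labelled cell type while sparing the other, by normalised counts and ratio limits, not self-fluorescent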;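 on all read-outs here: cells exposed to compound for 72 h before imaging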;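 on red/green cell ratio (normalised): normalised mesenchymal count divided by normalised epithelial count so high means epithelial killing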); conditions: imaging cell counts, at 1 µM; for red/green cell ratio (normalised): actives lie on both sides, counts scaled to control wells, 1 = unselective
[10] = sensitizers of A549 cells to miR-34 induction, primary screen, imaging, A549 dox-inducible miR-34, nuclei and caspase counts (AID 1347080;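 active means compounds whose cell count with miR-34 switched on is under 0.7 times the count with it off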); conditions: A549 miR-34 inducible, Hoechst nuclei count, 48 h
[11] = biological target: Mitogen-activated protein kinase 7 (Homo sapiens) (UniProt Q13164); experiment: ERK5 transactivation activators in reporter cells, primary screen, cell-based, HTS (AID 1508626;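 active means luciferase signal above three times the same-plate solvent-only control wells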;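 further: luciferase driven by Gal4-ERK5 fusion binding five Gal4 sites before minimal TATA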); conditions: HeLa Gal4-ERK5 transactivation, 18 h, at 5 µM, stronger effect = higher value
[12] = viability rescue of complex I mutant cybrids, primary screen, cell-based, galactose medium, ATP luminescence (AID 1645843;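 active means z-score of at least 1.8 in each of two replicates, scored against plate mean and spread of sample wells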;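 further: positive z means more ATP and so rescue of galactose-driven cybrid death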); conditions: complex I mutant cybrid cells, 72 h, stronger effect = higher value
F380Y = experiment: modulators of BK channel variants, profiling panel, selectivity assay, cell-based, U2OS BacMam, thallium flux, beta subunits (AID 1259406;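 active means thallium flux through the channel raised or lowered by more than 3 SD from vehicle-only wells, actives on both sides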;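 further: initial slope of Thallos dye fluorescence rise after thallium is added; log ratio against the mean of 0.3% DMSO vehicle wells on the same plate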); conditions: at 30 µM
F380Y/beta2Delta = experiment: as above; conditions: at 30 µM
[13] = biological target: Calcium-activated potassium channel subunit alpha-1 (Homo sapiens) + Leucine-rich repeat-containing protein 26 (Homo sapiens) (UniProt Q12791+Q2I0M4); experiment: as above; conditions: F380Y/Slo1WT/gamma1, at 30 µM
R275C = experiment: as above; conditions: at 30 µM
R275C/beta1 = experiment: as above; conditions: at 30 µM
R275C/beta2Delta = experiment: as above; conditions: at 30 µM
[14] = survival rescue of mitochondrial mutant cells in low glucose, primary screen, MELAS cybrids, Rieske KO mouse fibroblasts, CellTiter-Glo (AID 1508586;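 active means mean z-score across replicates of 1.96 or higher in either the MELAS or the Rieske mutant cell line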;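 further: z relative to plate mean and SD of compound and empty wells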)
[15] = biological target: NAD(+) hydrolase SARM1 (Homo sapiens) (UniProt Q6SZW1); experiment: SARM1 TIR NADase inhibitors, cell lysate, NAD-Glo luminescence (AID 1508614;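 active means compound whose remaining NAD level is above about 45 nM, limit read from the data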); conditions: SAM-TIR HEK293T lysate NADase, at 1 µM, stronger effect = higher value
[16] = at 0.000305 µM, OCI-C5x cells, with rucaparib 10 µM, 100% = cells with rucaparib alone
[17] = at 0.000305 µM, OCI-C5x cells, without rucaparib
[18] = at 0.000305 µM, OCI-P5x cells, with rucaparib 20 µM, 100% = cells with rucaparib alone
[19] = at 0.000305 µM, OCI-P5x cells, without rucaparib
[20] = at 0.00122 µM, OCI-C5x cells, with rucaparib 10 µM, 100% = cells with rucaparib alone
[21] = at 0.00122 µM, OCI-C5x cells, without rucaparib
[22] = at 0.00122 µM, OCI-P5x cells, with rucaparib 20 µM, 100% = cells with rucaparib alone
[23] = at 0.00122 µM, OCI-P5x cells, without rucaparib
[24] = at 0.00488 µM, OCI-C5x cells, with rucaparib 10 µM, 100% = cells with rucaparib alone
[25] = at 0.00488 µM, OCI-C5x cells, without rucaparib
[26] = at 0.00488 µM, OCI-P5x cells, with rucaparib 20 µM, 100% = cells with rucaparib alone
[27] = at 0.00488 µM, OCI-P5x cells, without rucaparib
[28] = at 0.0195 µM, OCI-C5x cells, with rucaparib 10 µM, 100% = cells with rucaparib alone
[29] = at 0.0195 µM, OCI-C5x cells, without rucaparib
[30] = at 0.0195 µM, OCI-P5x cells, with rucaparib 20 µM, 100% = cells with rucaparib alone
[31] = at 0.0195 µM, OCI-P5x cells, without rucaparib
[32] = at 0.0781 µM, OCI-C5x cells, with rucaparib 10 µM, 100% = cells with rucaparib alone
[33] = at 0.0781 µM, OCI-C5x cells, without rucaparib
[34] = at 0.0781 µM, OCI-P5x cells, with rucaparib 20 µM, 100% = cells with rucaparib alone
[35] = at 0.0781 µM, OCI-P5x cells, without rucaparib
[36] = at 0.313 µM, OCI-C5x cells, with rucaparib 10 µM, 100% = cells with rucaparib alone
[37] = at 0.313 µM, OCI-C5x cells, without rucaparib
[38] = at 0.313 µM, OCI-P5x cells, with rucaparib 20 µM, 100% = cells with rucaparib alone
[39] = at 0.313 µM, OCI-P5x cells, without rucaparib
[40] = at 1.25 µM, OCI-C5x cells, with rucaparib 10 µM, 100% = cells with rucaparib alone
[41] = at 1.25 µM, OCI-C5x cells, without rucaparib
[42] = at 1.25 µM, OCI-P5x cells, with rucaparib 20 µM, 100% = cells with rucaparib alone
[43] = at 1.25 µM, OCI-P5x cells, without rucaparib
[44] = at 5 µM, OCI-C5x cells, with rucaparib 10 µM, 100% = cells with rucaparib alone
[45] = at 5 µM, OCI-C5x cells, without rucaparib
[46] = at 5 µM, OCI-P5x cells, with rucaparib 20 µM, 100% = cells with rucaparib alone
[47] = at 5 µM, OCI-P5x cells, without rucaparib
[48] = measured here: epithelial PC-3E GFP cell survival
[49] = measured here: mesenchymal TEM4-18 mCherry cell survival
[50] = stronger effect = lower value, cell number ratio, induced over uninduced
[51] = measured here: relative caspase fold change +Dox/-Dox
[52] = measured here: total cells with miR-34 induction, stronger effect = lower value
[53] = measured here: total cells without miR-34 induction
[54] = MELAS cybrid survival, CellTiter-Glo 48 h, stronger effect = higher value
[55] = Rieske KO mouse fibroblast survival, CellTiter-Glo 72 h

Calcium-activated potassium channel subunit alpha-1 (Homo sapiens) + Leucine-rich repeat-containing protein 26 (Homo sapiens), sequence (Q2I0M4 whole entry, looked up, one chain of several): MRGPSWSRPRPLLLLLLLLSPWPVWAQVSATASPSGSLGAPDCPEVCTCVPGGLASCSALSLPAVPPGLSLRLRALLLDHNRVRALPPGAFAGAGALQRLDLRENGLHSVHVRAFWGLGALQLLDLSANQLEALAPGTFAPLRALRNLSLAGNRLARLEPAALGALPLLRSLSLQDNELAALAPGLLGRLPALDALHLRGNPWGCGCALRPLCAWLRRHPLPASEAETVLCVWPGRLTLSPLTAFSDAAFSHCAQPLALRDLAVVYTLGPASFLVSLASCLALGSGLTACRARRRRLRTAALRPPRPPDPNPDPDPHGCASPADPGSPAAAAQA
6-phosphogluconate dehydrogenase, decarboxylating (Homo sapiens), sequence (P52209 whole entry, looked up): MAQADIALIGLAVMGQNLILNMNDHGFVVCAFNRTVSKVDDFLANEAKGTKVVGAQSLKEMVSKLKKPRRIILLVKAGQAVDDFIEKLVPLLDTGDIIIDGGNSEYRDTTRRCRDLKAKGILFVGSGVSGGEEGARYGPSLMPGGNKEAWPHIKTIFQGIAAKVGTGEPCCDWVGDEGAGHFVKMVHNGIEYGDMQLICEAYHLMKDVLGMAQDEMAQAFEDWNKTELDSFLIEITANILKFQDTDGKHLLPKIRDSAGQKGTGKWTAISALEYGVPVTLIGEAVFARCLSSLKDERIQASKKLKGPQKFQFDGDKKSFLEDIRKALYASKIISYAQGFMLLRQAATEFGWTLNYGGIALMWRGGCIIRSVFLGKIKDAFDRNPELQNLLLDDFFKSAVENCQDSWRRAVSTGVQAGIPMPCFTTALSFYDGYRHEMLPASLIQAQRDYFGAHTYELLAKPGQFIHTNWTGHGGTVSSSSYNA
Mitogen-activated protein kinase 7 (Homo sapiens), sequence (Q13164 whole entry, looked up, the tested form may be a part): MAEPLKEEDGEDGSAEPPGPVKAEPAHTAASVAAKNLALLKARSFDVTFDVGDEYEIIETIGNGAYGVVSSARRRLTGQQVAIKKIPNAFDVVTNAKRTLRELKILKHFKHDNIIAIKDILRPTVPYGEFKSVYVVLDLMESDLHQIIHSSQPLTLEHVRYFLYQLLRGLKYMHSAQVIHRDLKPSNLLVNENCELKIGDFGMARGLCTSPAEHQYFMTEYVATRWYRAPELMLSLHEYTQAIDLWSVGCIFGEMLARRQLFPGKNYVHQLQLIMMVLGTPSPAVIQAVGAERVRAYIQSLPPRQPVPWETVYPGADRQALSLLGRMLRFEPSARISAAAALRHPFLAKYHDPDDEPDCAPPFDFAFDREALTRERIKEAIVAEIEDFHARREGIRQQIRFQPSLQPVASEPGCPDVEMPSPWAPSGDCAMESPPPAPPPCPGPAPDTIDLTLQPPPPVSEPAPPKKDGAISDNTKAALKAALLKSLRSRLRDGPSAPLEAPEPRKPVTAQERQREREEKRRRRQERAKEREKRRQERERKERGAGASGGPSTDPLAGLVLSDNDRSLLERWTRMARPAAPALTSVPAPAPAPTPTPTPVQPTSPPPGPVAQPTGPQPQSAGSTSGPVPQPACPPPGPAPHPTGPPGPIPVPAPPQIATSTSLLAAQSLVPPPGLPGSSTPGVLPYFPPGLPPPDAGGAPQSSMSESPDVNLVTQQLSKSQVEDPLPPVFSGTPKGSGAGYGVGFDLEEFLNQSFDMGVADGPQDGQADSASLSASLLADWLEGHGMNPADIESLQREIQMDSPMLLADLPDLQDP
NAD(+) hydrolase SARM1 (Homo sapiens), sequence (Q6SZW1 whole entry, looked up): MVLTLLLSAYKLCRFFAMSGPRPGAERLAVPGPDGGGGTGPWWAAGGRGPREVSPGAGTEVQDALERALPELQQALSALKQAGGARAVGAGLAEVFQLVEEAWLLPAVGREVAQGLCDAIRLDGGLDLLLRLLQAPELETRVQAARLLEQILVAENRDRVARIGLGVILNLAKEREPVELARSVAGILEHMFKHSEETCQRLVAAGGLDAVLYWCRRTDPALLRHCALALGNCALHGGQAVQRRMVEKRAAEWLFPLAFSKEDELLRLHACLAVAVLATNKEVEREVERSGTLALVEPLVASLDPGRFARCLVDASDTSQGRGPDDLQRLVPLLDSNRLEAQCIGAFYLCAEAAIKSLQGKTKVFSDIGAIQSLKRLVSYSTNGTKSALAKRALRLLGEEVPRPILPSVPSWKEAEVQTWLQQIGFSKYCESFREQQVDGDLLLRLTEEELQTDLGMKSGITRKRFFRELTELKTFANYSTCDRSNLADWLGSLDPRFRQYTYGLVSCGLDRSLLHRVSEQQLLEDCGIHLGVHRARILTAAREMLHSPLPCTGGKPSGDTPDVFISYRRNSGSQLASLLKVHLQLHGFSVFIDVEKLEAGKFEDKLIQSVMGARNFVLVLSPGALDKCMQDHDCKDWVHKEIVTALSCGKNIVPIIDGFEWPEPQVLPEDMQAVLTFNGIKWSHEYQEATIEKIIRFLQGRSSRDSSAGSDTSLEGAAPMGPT

CC(C)n1c(/C=C/[C@@H](O)C[C@@H](O)CC(=O)O)c(-c2ccc(F)cc2)c2ccccc21
inactive: viability [1, 16] 102% | viability [1, 17] 102% | viability [1, 20] 102% | viability [1, 21] 109%
active: viability [1, 18] 86.5% | viability [1, 19] 89.2% | viability [1, 22] 89.7% | viability [1, 23] 88.8% | viability [1, 24] 92% | viability [1, 25] 96.6% | viability [1, 26] 82.4% | viability [1, 27] 87.2% | viability [1, 28] 73.9% | viability [1, 29] 71.3% | viability [1, 30] 44.2% | viability [1, 31] 53.6% | viability [1, 32] 50.9% | viability [1, 33] 54.7% | viability [1, 34] 21.8% | viability [1, 35] 31% | viability [1, 36] 32.6% | viability [1, 37] 33.3% | viability [1, 38] 8.26% | viability [1, 39] 10.2% | viability [1, 40] 20.2% | viability [1, 41] 22.5% | viability [1, 42] 5.66% | viability [1, 43] 4.09% | viability [1, 44] 7.97% | viability [1, 45] 7.19% | viability [1, 46] 5.66% | viability [1, 47] 4.42%

C=C(C)C1Cc2c(ccc(C(=O)O)c2O)O1 (stereo unspecified)
inactive: inhibition [2] -0.806%

CC1=C2C(=COC(C)C2C)C(=O)C(C(=O)O)=C1O (stereo unspecified)
inactive: inhibition [2] 10.6%

Cc1occc(=O)c1O
1.05: normalised cell number [9, 49]
1.16: normalised cell number [9, 48]
inactive: parasite load remaining [3] 65.4% | fluorescence ratio [4] 1 | inhibition [5] -7.21% | inhibition [6] -2.76% | fluorescence ratio [7] 0.97 | inhibition [2] 8.86% | mean signal [8] 263 | red/green cell ratio (normalised) [9] 0.9 | fold change [10, 50] 1.32 | luciferase signal [11] 52 AU | z-score [12] 0.51 | log fold change Tl+ flux (F380Y) 0.00693 | log fold change Tl+ flux (F380Y/beta2Delta) 0.00122 | log fold change Tl+ flux [13] 0.0152 | log fold change Tl+ flux (R275C) -0.0195 | log fold change Tl+ flux (R275C/beta1) -0.0131 | log fold change Tl+ flux (R275C/beta2Delta) 0.041
6830: cell count [10, 53]
0.534: fold change [10, 51]
68.2%: viability [3]
9050: cell count [10, 52]

CNCCC(Oc1ccc(C(F)(F)F)cc1)c1ccccc1 (stereo unspecified)
-2.64 and 0.201 and 0.197: z-score [14, 55]
inactive: fluorescence ratio [4] 1.04 | inhibition [5] -2.27% | inhibition [6] -2.76% | fluorescence ratio [7] 1.03 | inhibition [2] 19% | mean signal [8] 190 | red/green cell ratio (normalised) [9] 1 | z-score [14, 54] 1.26 and -0.395 and -0.285 | remaining NAD [15] 10 nM | log fold change Tl+ flux [13] 0.0464 | log fold change Tl+ flux (R275C) -0.0214 | log fold change Tl+ flux (R275C/beta2Delta) 0.0608
1.16: normalised cell number [9, 48]
1.15: normalised cell number [9, 49]
active: log fold change Tl+ flux (F380Y) 0.129 | log fold change Tl+ flux (F380Y/beta2Delta) 0.189 | log fold change Tl+ flux (R275C/beta1) 0.297

COC(=O)[C@H](c1ccccc1Cl)N1CCc2sccc2C1
1.69 and 3.06 and 2.09: fold change [10, 51]
1.15: normalised cell number [9, 48]
inactive: fluorescence ratio [4] 1 | inhibition [5] -9.55% | inhibition [6] 3.34% | fluorescence ratio [7] 1 | inhibition [2] 3.19% | mean signal [8] 252 | red/green cell ratio (normalised) [9] 1.19 | fold change [10, 50] 0.979 and 0.893 and 0.849 | z-score [14, 54] -0.401 and -0.448 | remaining NAD [15] 10 nM | luciferase signal [11] 20 AU | z-score [12] -0.555 and -0.06 | log fold change Tl+ flux (F380Y) -0.0366 | log fold change Tl+ flux (F380Y/beta2Delta) -0.0129 | log fold change Tl+ flux [13] -0.0336 | log fold change Tl+ flux (R275C) 0.027 | log fold change Tl+ flux (R275C/beta1) -0.0372 | log fold change Tl+ flux (R275C/beta2Delta) -0.0599
-0.332 and -1.48: z-score [14, 55]
9850 and 11200 and 8380: cell count [10, 52]
1.36: normalised cell number [9, 49]
10100 and 12600 and 9870: cell count [10, 53]

CN(C)c1nc(N(C)C)nc(N(C)C)n1
inactive: fluorescence ratio [4] 1.08 | inhibition [5] -2.27% | inhibition [6] 1.81% | fluorescence ratio [7] 0.99 | inhibition [2] 11.2% | mean signal [8] 270 | red/green cell ratio (normalised) [9] 1.11 | z-score [14, 54] -0.405 and 0.759 and 0.19 | viability [1, 16] 108% | viability [1, 20] 112% | viability [1, 21] 100% | viability [1, 24] 120% | viability [1, 25] 101% | viability [1, 26] 101% | viability [1, 28] 113% | viability [1, 29] 100% | viability [1, 30] 102% | viability [1, 32] 110% | viability [1, 33] 101% | viability [1, 34] 103% | viability [1, 35] 106% | viability [1, 36] 107% | viability [1, 37] 108% | viability [1, 38] 108% | viability [1, 44] 109% | viability [1, 46] 107% | remaining NAD [15] 10 nM | luciferase signal [11] 40 AU | z-score [12] 0.975 and 0.76 and 0.825 | log fold change Tl+ flux (F380Y) 0.0102 | log fold change Tl+ flux (F380Y/beta2Delta) 0.00703 | log fold change Tl+ flux [13] 0.0168 | log fold change Tl+ flux (R275C) -0.00384 | log fold change Tl+ flux (R275C/beta1) -0.054 | log fold change Tl+ flux (R275C/beta2Delta) -0.0096
0.98: normalised cell number [9, 48]
active: viability [1, 17] 98.3% | viability [1, 18] 95.7% | viability [1, 19] 87% | viability [1, 22] 95.8% | viability [1, 23] 89% | viability [1, 27] 92.4% | viability [1, 31] 96.6% | viability [1, 39] 99.9% | viability [1, 40] 96.8% | viability [1, 41] 67.8% | viability [1, 42] 78.5% | viability [1, 43] 28.8% | viability [1, 45] 97.9% | viability [1, 47] 98.6%
0.906 and 0.36 and 0.155: z-score [14, 55]
1.08: normalised cell number [9, 49]
